Test [1] in a line: antimalarial activity against Dd2 strain (AID 2302;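 active means growth inhibition above 50% at the single 2 µM test dose, taken to imply half-maximal potency below 2 µM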;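 further: 0% = DMSO untreated growth and 100% = chloroquine plus artemisinin killed control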). The conditions noted are these: P. falciparum Dd2 in RBCs, LDH growth readout, 72 h; at 2 µM; active compounds read high.
Test [2] in a line: human hepatoma cell viability loss – ATP luminescence, cytotoxicity control for P. falciparum antimalarial project, primary screen (AID 2303;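 active means inhibition above 50%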;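 further: 0% = DMSO wells and 100% = digitonin-killed cells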). The settings on record: HepG2 viability, 24-48 h, at 10 µM, active compounds read high.
For test [3], the target named is L-lactate dehydrogenase (Plasmodium falciparum (isolate CDC / Honduras)) (UniProt Q27743). Put plainly: PfLDH activity inhibition – cell lysate, 3D7 strain, counter-screen for P. falciparum growth inhibition project (AID 2304).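 Further: 0% = vehicle and 100% = reference inhibitor.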 The settings on record: P. falciparum 3D7 crude extract, LDH APAD/NBT absorbance; at 2 µM; active compounds read high.
Test [4] is described as follows: inhibition of 3D7 malaria parasite growth – strain 3D7 (AID 2306).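 Further: 0% = DMSO wells and 100% = chloroquine plus artemisinin control wells.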 The conditions noted are these: P. falciparum 3D7 erythrocytic growth, LDH absorbance, 72 h; at 2 µM; active compounds read high.
The target of test [5] is Calcium-dependent protein kinase 1 (Plasmodium falciparum (isolate 3D7)) (UniProt P62344). Put plainly: PfCDPK1 kinase inhibitors, biochemical, TCAMS library (AID 1159585; cut-off not given, nearly all actives have IC50 up to about 0.98 µM;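 further: inhibitors leave more ATP so luminescence rises with inhibition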). The conditions noted are these: recombinant PfCDPK1, Kinase-Glo ATP depletion luminescence.
Test [6] concerns the target Plasmodium falciparum protein kinase 6 (PK6, PF3D7_1337100) (UniProt Q8IDW1). Put plainly: PfPK6 kinase inhibitors, biochemical, TCAMS library (AID 1159586). The settings on record: recombinant PfPK6, Kinase-Glo ATP depletion luminescence.
Test [7] deals with Protein kinase 7 (PK7), Plasmodium falciparum 3D7 (PF3D7_0213400) (UniProt Q7YTF7). The test can be described thus: inhibition of Plasmodium PK7 catalytic activity – biochemical, TCAMS antimalarial set, Kinase-Glo luminescence (AID 1159587). The settings on record: recombinant PfPK7, Kinase-Glo ATP depletion luminescence.
For test [8], the target named is Calcium-dependent protein kinase 4 (Plasmodium falciparum (isolate 3D7)) (UniProt Q8IBS5). The test can be described thus: PfCDPK4 kinase inhibitors, biochemical, TCAMS library (AID 1159588; cut-off not given, nearly all actives have IC50 up to about 0.91 µM). The settings on record: recombinant PfCDPK4, Kinase-Glo ATP depletion luminescence.

Structures are written as SMILES. Values without a mark were called inactive. For some of these results: Entries with a potency or affinity are not part of this list. Activity calls are given as the source filed them. Unless noted, how the calls were made is not given here.

Calcium-dependent protein kinase 4 (Plasmodium falciparum (isolate 3D7)), sequence (Q8IBS5 whole entry, looked up): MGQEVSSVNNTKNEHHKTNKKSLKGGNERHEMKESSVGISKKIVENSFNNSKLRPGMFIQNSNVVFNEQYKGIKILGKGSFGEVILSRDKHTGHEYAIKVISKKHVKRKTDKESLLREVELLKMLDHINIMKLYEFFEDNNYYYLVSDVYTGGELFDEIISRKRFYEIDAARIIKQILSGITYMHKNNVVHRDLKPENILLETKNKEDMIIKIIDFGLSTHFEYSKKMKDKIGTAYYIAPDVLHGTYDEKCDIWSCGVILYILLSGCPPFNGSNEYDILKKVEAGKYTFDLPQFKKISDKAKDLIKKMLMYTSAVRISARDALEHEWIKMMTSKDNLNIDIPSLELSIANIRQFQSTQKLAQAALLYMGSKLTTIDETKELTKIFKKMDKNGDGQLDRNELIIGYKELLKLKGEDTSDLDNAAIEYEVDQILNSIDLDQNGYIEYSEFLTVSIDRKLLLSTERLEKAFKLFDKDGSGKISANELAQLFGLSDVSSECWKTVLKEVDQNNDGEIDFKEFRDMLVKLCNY
Calcium-dependent protein kinase 1 (Plasmodium falciparum (isolate 3D7)), sequence (P62344 whole entry, looked up): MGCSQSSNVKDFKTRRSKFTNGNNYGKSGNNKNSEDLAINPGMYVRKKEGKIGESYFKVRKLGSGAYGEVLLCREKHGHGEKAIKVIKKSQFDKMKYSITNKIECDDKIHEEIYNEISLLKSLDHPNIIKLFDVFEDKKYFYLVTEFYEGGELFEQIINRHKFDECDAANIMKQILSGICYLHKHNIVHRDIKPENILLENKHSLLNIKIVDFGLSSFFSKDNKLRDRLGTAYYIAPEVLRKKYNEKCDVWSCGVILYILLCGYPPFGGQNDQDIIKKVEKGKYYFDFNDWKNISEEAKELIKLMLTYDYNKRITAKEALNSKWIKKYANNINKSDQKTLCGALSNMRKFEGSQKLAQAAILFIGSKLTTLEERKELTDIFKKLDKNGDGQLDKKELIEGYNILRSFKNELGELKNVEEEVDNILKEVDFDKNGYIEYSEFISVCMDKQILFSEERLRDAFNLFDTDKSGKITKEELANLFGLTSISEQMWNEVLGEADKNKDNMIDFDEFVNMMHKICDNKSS
L-lactate dehydrogenase (Plasmodium falciparum (isolate CDC / Honduras)), sequence (Q27743 whole entry, looked up): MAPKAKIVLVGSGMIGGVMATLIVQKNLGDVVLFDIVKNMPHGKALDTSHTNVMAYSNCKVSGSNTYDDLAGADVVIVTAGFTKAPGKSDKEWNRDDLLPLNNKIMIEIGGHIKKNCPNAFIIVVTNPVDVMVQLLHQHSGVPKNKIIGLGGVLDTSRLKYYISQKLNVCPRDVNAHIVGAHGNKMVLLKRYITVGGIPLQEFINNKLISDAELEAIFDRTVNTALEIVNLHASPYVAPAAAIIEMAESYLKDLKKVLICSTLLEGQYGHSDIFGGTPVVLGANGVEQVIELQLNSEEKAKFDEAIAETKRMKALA
Protein kinase 7 (PK7), Plasmodium falciparum 3D7 (PF3D7_0213400), sequence (Q7YTF7 1-343): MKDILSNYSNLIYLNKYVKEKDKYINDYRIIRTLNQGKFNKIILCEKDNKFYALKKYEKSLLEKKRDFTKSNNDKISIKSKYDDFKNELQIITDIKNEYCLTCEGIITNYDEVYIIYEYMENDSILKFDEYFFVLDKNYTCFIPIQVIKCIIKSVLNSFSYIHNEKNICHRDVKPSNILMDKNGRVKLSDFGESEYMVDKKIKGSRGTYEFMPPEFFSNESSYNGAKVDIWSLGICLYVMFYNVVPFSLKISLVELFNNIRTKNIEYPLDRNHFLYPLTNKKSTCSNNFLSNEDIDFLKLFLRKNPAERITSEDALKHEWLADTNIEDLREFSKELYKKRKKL
Plasmodium falciparum protein kinase 6 (PK6, PF3D7_1337100), sequence (Q8IDW1 1-305): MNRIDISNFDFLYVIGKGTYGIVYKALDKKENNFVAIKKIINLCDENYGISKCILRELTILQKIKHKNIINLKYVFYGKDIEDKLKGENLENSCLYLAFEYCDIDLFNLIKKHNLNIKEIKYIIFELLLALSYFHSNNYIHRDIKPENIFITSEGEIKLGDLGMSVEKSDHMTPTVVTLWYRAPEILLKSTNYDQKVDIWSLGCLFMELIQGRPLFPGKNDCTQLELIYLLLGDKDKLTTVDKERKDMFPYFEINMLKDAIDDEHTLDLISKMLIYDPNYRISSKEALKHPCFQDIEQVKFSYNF

With `O=C(Nc1nc2cc(S(=O)(=O)NCc3ccc(Cl)c(Cl)c3)ccc2n1CCCn1ccnc1)c1ccc(Cl)cc1`, the growth inhibition is 44% in test [1] and 101% (active) in test [4]. In addition, the inhibition in test [2] was -12%; in test [3] it was 4%. Moreover, the result in test [5], in test [6], in test [7] and in test [8] was inactive.
Consider `CCc1ccc(S(=O)(=O)Nc2cccc(CCN3CCC(N4CCCCC4)CC3)c2)cc1`, for which the results for the growth inhibition in test [1] and in test [4] were 20% and 101% (active), respectively. The inhibition in test [2] is 21%; in test [3], -4%. Moreover, the outcome in test [5], in test [6], in test [7] and in test [8] was inactive.
As to `CC(=O)NC1=NC(C)(C)N(OCc2ccc(Cl)c(Cl)c2)C(NC(C)=O)=N1`, the growth inhibition in test [1] was 97% (active); in test [4], 94% (active). Besides, the inhibition in test [2] was 68% (active); in test [3], -5%. Moreover, the outcome in test [5], in test [6], in test [7] and in test [8] was inactive.
For the molecule `CC(CN(C)C)C(=O)Nc1ccc(-c2ccc(-c3nc4ccccc4[nH]3)s2)cc1` (stereo not given), the growth inhibition in test [1] is 86% (active); in test [4] it was 100% (active). The inhibition in test [2] is 14%; in test [3] it was 5%. Further, the outcome in test [5], in test [6], in test [7] and in test [8] was inactive.
As to `CN(C)CCCOc1ccc(CN2CC[C@H](NC(=O)c3ccc(Cl)c(Cl)c3)C2)c2ccccc12`, the growth inhibition in test [1] was 97% (active); in test [4], 101% (active). Besides, the inhibition in test [2] was 81% (active); in test [3] it was 0%. The outcome in test [5], in test [6], in test [7] and in test [8] was inactive.
For the molecule `CCCCN(Cc1cccc(C(F)(F)F)c1Cl)c1ccc(C(O)(C(F)(F)F)C(F)(F)F)cc1`, the growth inhibition is 55% (active) in test [1] and 91% (active) in test [4]. The inhibition in test [2] is 10%; in test [3] it was -3%. Moreover, the outcome in test [5], in test [6], in test [7] and in test [8] was inactive.
As for `Cc1ccc(/C=C/C(=O)N2CCC(CCN3CCC(c4c[nH]c5ccccc45)CC3)CC2)cc1C`, the growth inhibition in test [1] is 5%; in test [4], 94% (active). For the same molecule, the inhibition in test [2] is 50% (active); in test [3], -2%. For the same molecule, the outcome in test [5], in test [6], in test [7] and in test [8] was inactive.
Regarding `COc1cccc(CNC[C@@H](O)[C@H](Cc2ccccc2)NC(=O)c2cc3c4c(c2)c(C(C)C)cn4CCS(=O)(=O)N3C)c1`, the growth inhibition in test [1] and in test [4] was 98% (active) each time. Besides, the results for the inhibition in test [2] and in test [3] were 21% and -6%, respectively. Moreover, the result in test [5], in test [6], in test [7] and in test [8] was inactive.
Take `CC(C)Cn1c(Sc2ccc(C#N)c([N+](=O)[O-])c2)nnc1-c1ccc(N(C)C)cc1`: the growth inhibition in test [1] and in test [4] was 98% (active) throughout. The inhibition in test [2] and in test [3] was 4% each time. The outcome in test [5], in test [6], in test [7] and in test [8] was inactive.
Turning to `CC(C)NCc1cccc(-c2cccc(NC(=O)c3cccc(C#N)c3)c2)c1`, the growth inhibition in test [1] is 22%; in test [4], 99% (active). Besides, the inhibition in test [2] was 12%; in test [3], -4%. Further, the result in test [5], in test [6], in test [7] and in test [8] was inactive.
With `Cc1cc(NC(=O)CCN2CCN(c3cccc(Cl)c3Cl)CC2)ccc1N1CCN(C(C)C)CC1`, the growth inhibition in test [1] was 8%; in test [4], 99% (active). For the same molecule, the inhibition in test [2] was 82% (active); in test [3], 7%. Besides, the outcome in test [5], in test [6], in test [7] and in test [8] was inactive.
`CCSc1ccccc1COc1c(C)nc(N)nc1N`: the growth inhibition in test [1] was 4%; in test [4] it was 93% (active). The inhibition was 54% (active) in test [2] and 3% in test [3]. The outcome in test [5], in test [6], in test [7] and in test [8] was inactive.
On to `Cc1ccc(-n2c(=O)c3cccnc3n2CC(=O)Nc2cccc(C)c2C)cc1`, for which the figures for the growth inhibition in test [1] and in test [4] were 20% and 96% (active), respectively. For the same molecule, the inhibition in test [2] is 9%; in test [3], -3%. In addition, the outcome in test [5], in test [6], in test [7] and in test [8] was inactive.
Turning to `Cc1ccc(C(=O)Nc2ccc(-c3nc4ccccc4[nH]3)cc2)cc1S(=O)(=O)N1CCOCC1`, the growth inhibition was 16% in test [1] and 90% (active) in test [4]. Moreover, the inhibition in test [2] is 56% (active); in test [3] it was 4%. The outcome in test [5], in test [6], in test [7] and in test [8] was inactive.
Regarding `O=C(Nc1cccc(-c2nc3ccccc3[nH]2)c1)c1ccc(-c2cccc([N+](=O)[O-])c2)o1`, the growth inhibition in test [1] was 28%; in test [4], 93% (active). Further, the results for the inhibition in test [2] and in test [3] were 22% and -1%, respectively. Further, the outcome in test [5], in test [6], in test [7] and in test [8] was inactive.
Turning to `NC(=O)c1cccc(Nc2nccc(Nc3ccc(Oc4cccc(Cl)c4)c(Cl)c3)n2)c1`, the growth inhibition in test [1] was 12%; in test [4], 93% (active). In addition, the inhibition in test [2] was -3%; in test [3] it was 1%. The result in test [5], in test [6], in test [7] and in test [8] was inactive.
For `O=C(/C=C/c1ccc(Cl)c(Cl)c1)NCCC(CN1CCC(c2c[nH]c3ccccc23)CC1)c1ccccc1` (stereo not given), the values for the growth inhibition in test [1] and in test [4] were 42% and 100% (active), respectively. Moreover, the inhibition in test [2] is 84% (active); in test [3], -6%. The result in test [5], in test [6], in test [7] and in test [8] was inactive.
Regarding `CCOC(=O)c1c(-c2ccccc2)[nH]c2c(sc3ccccc32)c1=O`, the growth inhibition in test [1] was 65% (active); in test [4] it was 97% (active). In addition, the inhibition in test [2] was 2%; in test [3] it was -5%. The result in test [5], in test [6], in test [7] and in test [8] was inactive.
In the case of `c1cc(CNCC2CCCO2)cc(-c2csc(-c3nc4ccccc4[nH]3)c2)c1` (stereo not given), the growth inhibition in test [1] was 6%; in test [4], 91% (active). Moreover, the inhibition in test [2] is 5%; in test [3], 2%. Also, the outcome in test [5], in test [6], in test [7] and in test [8] was inactive.
Take `CCc1c(CCNCCCCCCNCCc2ccc(Br)cc2)ccc(OC)c1OC`: the growth inhibition in test [1] is 14%; in test [4], 99% (active). Also, the inhibition in test [2] is 100% (active); in test [3] it was 0%. The outcome in test [5], in test [6], in test [7] and in test [8] was inactive.

These data come from PubChem BioAssay.
